# From PubChem BioAssay AID1159580 (chemical genetic matrix, 2015)
# Out of some 5,500 compounds screened, about 2,000 (36%) were called active. About 18% were inconclusive and are not listed. Some of the results follow. Unmarked numbers belong to inactive results. Rule as the data show it: active = normalized growth mostly below about 0.91 (no sharp cut-off); inconclusive = no clear call, values can overlap the other calls; inactive = mostly above about 0.92.
# Experiment: chemical genetic growth profiling, strain panel (AID 1159580);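 also: tested at 20 µM; growth read once vehicle control cultures reached saturation at 30 °C; 1 = growth at the plate median or of vehicle wells; lower values mean less growth of the strain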
# Conditions: S. cerevisiae deletion strains, growth OD
# [1] = locus YAR019C, strain CDC15, stronger effect = lower value
# [2] = locus YBL105C, strain PKC1, stronger effect = lower value
# [3] = locus YBR135W, strain CKS1, stronger effect = lower value
# [4] = locus YBR136W, strain MEC1, stronger effect = lower value
# [5] = locus YBR160W, strain CDC28, stronger effect = lower value
# [6] = locus YDL017W, strain CDC7, stronger effect = lower value
# [7] = locus YDL028C, strain MPS1, stronger effect = lower value
# [8] = locus YDL101C, strain DUN1, stronger effect = lower value
# [9] = locus YDL108W, strain KIN28, stronger effect = lower value
# [10] = locus YDL132W, strain cdc53, stronger effect = lower value
# [11] = locus YDL214C, strain PRR2, stronger effect = lower value
# [12] = locus YDR052C, strain DBF4, stronger effect = lower value
# [13] = locus YDR054C, strain cdc34, stronger effect = lower value
# [14] = locus YDR226W, strain ADK1, stronger effect = lower value
# [15] = locus YDR477W, strain SNF1, stronger effect = lower value
# [16] = locus YER123W, strain YCK3, stronger effect = lower value
# [17] = locus YER133W, strain GLC7, stronger effect = lower value
# [18] = locus YFL009W, strain cdc4, stronger effect = lower value
# [19] = locus YFL029C, strain CAK1, stronger effect = lower value
# [20] = locus YFR003C, strain YPI1, stronger effect = lower value
# [21] = locus YFR019W, strain FAB1, stronger effect = lower value
# [22] = locus YFR028C, strain CDC14, stronger effect = lower value
# [23] = locus YGR040W, strain KSS1, stronger effect = lower value
# [24] = locus YGR052W, strain FMP48, stronger effect = lower value
# [25] = locus YGR092W, strain DBF2, stronger effect = lower value
# [26] = locus YHR030C, strain SLT2, stronger effect = lower value
# [27] = locus YHR079C, strain IRE1, stronger effect = lower value
# [28] = locus YHR082C, strain KSP1, stronger effect = lower value
# [29] = locus YHR205W, strain SCH9, stronger effect = lower value
# [30] = locus YIL147C, strain SLN1, stronger effect = lower value
# [31] = locus YJL095W, strain BCK1, stronger effect = lower value
# [32] = locus YJL128C, strain PBS2, stronger effect = lower value
# [33] = locus YJL157C, strain FAR1, stronger effect = lower value
# [34] = locus YJR016C, strain ILV3, stronger effect = lower value
# [35] = locus YJR066W, strain TOR1 (second series), stronger effect = lower value
# [36] = locus YJR066W, strain TOR1, stronger effect = lower value
# [37] = locus YKL048C, strain ELM1, stronger effect = lower value
# [38] = locus YKL067W, strain YNK1, stronger effect = lower value
# [39] = locus YKL101W, strain HSL1, stronger effect = lower value
# [40] = locus YKL193C, strain SDS22, stronger effect = lower value
# [41] = locus YKL203C, strain TOR2, stronger effect = lower value
# [42] = locus YLR113W, strain HOG1, stronger effect = lower value
# [43] = locus YLR133W, strain CKI1, stronger effect = lower value
# [44] = locus YLR403W, strain SFP1, stronger effect = lower value
# [45] = locus YML070W, strain DAK1, stronger effect = lower value
# [46] = locus YMR001C, strain CDC5, stronger effect = lower value
# [47] = locus YMR205C, strain PFK2 (second series), stronger effect = lower value
# [48] = locus YMR277W, strain FCP1, stronger effect = lower value
# [49] = locus YNL006W, strain LST8, stronger effect = lower value
# [50] = locus YNL020C, strain ARK1, stronger effect = lower value
# [51] = locus YNL161W, strain CBK1, stronger effect = lower value
# [52] = locus YNL183C, strain NPR1, stronger effect = lower value
# [53] = locus YNL207W, strain RIO2, stronger effect = lower value
# [54] = locus YNL222W, strain SSU72, stronger effect = lower value
# [55] = locus YNL307C, strain MCK1 (second series), stronger effect = lower value
# [56] = locus YOL078W, strain AVO1, stronger effect = lower value
# [57] = locus YOL136C, strain PFK27, stronger effect = lower value
# [58] = locus YOR061W, strain CKA2, stronger effect = lower value
# [59] = locus YOR119C, strain RIO1, stronger effect = lower value
# [60] = locus YOR231W, strain MKK1, stronger effect = lower value
# [61] = locus YOR329C, strain SCD5, stronger effect = lower value
# [62] = locus YPL031C, strain PHO85, stronger effect = lower value
# [63] = locus YPL153C, strain RAD53, stronger effect = lower value
# [64] = locus YPL204W, strain HRR25, stronger effect = lower value
# [65] = locus YPL209C, strain IPL1, stronger effect = lower value
# [66] = locus YPL256C, strain CLN2, stronger effect = lower value
# [67] = locus YPR025C, strain CCL1, stronger effect = lower value
# [68] = locus YPR106W, strain ISR1, stronger effect = lower value
# [69] = locus YPR111W, strain DBF20, stronger effect = lower value
# [70] = strain NNK1, stronger effect = lower value
# [71] = strain TSCII, stronger effect = lower value
smiles,measurement,setting,value
Cc1cc(Br)ccc1-n1c(Sc2c([N+](=O)[O-])cc(C(F)(F)F)cc2[N+](=O)[O-])nc2ccccc2c1=O,normalized growth,[1],0.99
same,normalized growth,[2],0.985
same,normalized growth,[3],0.984
same,normalized growth,[4],0.978
same,normalized growth,[5],0.988
same,normalized growth,[6],0.989
same,normalized growth,[7],0.983
same,normalized growth,[8],0.988
same,normalized growth,[9],0.984
same,normalized growth,[10],0.994
same,normalized growth,[11],0.892
same,normalized growth,[12],0.989
same,normalized growth,[13],0.985
same,normalized growth,[14],0.981
same,normalized growth,[15],0.933
same,normalized growth,[16],0.901
same,normalized growth,[17],0.933
same,normalized growth,[18],0.986
same,normalized growth,[19],0.986
same,normalized growth,[20],0.986
same,normalized growth,[21],0.952
same,normalized growth,[22],0.994
same,normalized growth,[23],0.938
same,normalized growth,[24],0.945
same,normalized growth,[25],0.968
same,normalized growth,[26],0.972
same,normalized growth,[27],0.922
same,normalized growth,[28],0.997
same,normalized growth,[29],0.879
same,normalized growth,[30],0.984
same,normalized growth,[31],0.88
same,normalized growth,[32],0.915
same,normalized growth,[33],0.927
same,normalized growth,[34],0.987
same,normalized growth,[35],0.885
same,normalized growth,[36],1.06
same,normalized growth,[37],0.946
same,normalized growth,[38],0.943
same,normalized growth,[39],0.93
same,normalized growth,[40],0.982
same,normalized growth,[41],1
same,normalized growth,[42],0.841 (active)
same,normalized growth,[43],0.95
same,normalized growth,[44],0.961
same,normalized growth,[45],0.923
same,normalized growth,[46],0.981
same,normalized growth,[47],0.939
same,normalized growth,[48],0.982
same,normalized growth,[49],0.981
same,normalized growth,[50],0.943
same,normalized growth,[51],0.982
same,normalized growth,[52],1.02
same,normalized growth,[53],0.999
same,normalized growth,[54],0.983
same,normalized growth,[55],0.932
same,normalized growth,[56],0.984
same,normalized growth,[57],0.926
same,normalized growth,[58],0.937
same,normalized growth,[59],0.998
same,normalized growth,[60],0.955
same,normalized growth,[61],0.988
same,normalized growth,[62],0.923
same,normalized growth,[63],0.917
same,normalized growth,[64],0.928
same,normalized growth,[65],0.99
same,normalized growth,[66],0.943
same,normalized growth,[67],0.983
same,normalized growth,[68],0.968
same,normalized growth,[69],0.972
same,normalized growth,[70],0.968
same,normalized growth,[71],0.993
CC(=O)c1sc(SCCS(=O)(=O)c2ccc(C)cc2)c2c1CC(C)(C)CC2=O,normalized growth,[1],0.984
same,normalized growth,[2],1.01
same,normalized growth,[3],0.984
same,normalized growth,[4],0.98
same,normalized growth,[5],0.98
same,normalized growth,[6],0.992
same,normalized growth,[7],0.98
same,normalized growth,[8],0.969
same,normalized growth,[9],0.97
same,normalized growth,[10],0.978
same,normalized growth,[11],0.926
same,normalized growth,[12],0.935
same,normalized growth,[13],1.01
same,normalized growth,[14],0.962
same,normalized growth,[15],0.643 (active)
same,normalized growth,[16],0.914
same,normalized growth,[17],0.267 (active)
same,normalized growth,[18],0.973
same,normalized growth,[19],0.986
same,normalized growth,[20],0.97
same,normalized growth,[21],0.932
same,normalized growth,[22],0.97
same,normalized growth,[23],0.675 (active)
same,normalized growth,[24],0.947
same,normalized growth,[25],0.963
same,normalized growth,[26],0.498 (active)
same,normalized growth,[27],1.08
same,normalized growth,[28],0.987
same,normalized growth,[29],0.958
same,normalized growth,[30],0.979
same,normalized growth,[31],0.589
same,normalized growth,[32],0.982
same,normalized growth,[33],0.943
same,normalized growth,[34],0.985
same,normalized growth,[35],0.82
same,normalized growth,[36],0.995
same,normalized growth,[37],0.859
same,normalized growth,[38],0.936
same,normalized growth,[39],0.926
same,normalized growth,[40],0.98
same,normalized growth,[41],0.635 (active)
same,normalized growth,[42],0.912
same,normalized growth,[43],0.931
same,normalized growth,[44],0.828
same,normalized growth,[45],0.948
same,normalized growth,[46],0.983
same,normalized growth,[47],0.923
same,normalized growth,[48],0.964
same,normalized growth,[49],0.967
same,normalized growth,[50],0.935
same,normalized growth,[51],0.973
same,normalized growth,[52],0.962
same,normalized growth,[53],1
same,normalized growth,[54],0.967
same,normalized growth,[55],0.913
same,normalized growth,[56],0.972
same,normalized growth,[57],0.896
same,normalized growth,[58],0.941
same,normalized growth,[59],0.653 (active)
same,normalized growth,[60],0.94
same,normalized growth,[61],0.979
same,normalized growth,[62],0.818
same,normalized growth,[63],0.622 (active)
same,normalized growth,[64],0.653 (active)
same,normalized growth,[65],0.986
same,normalized growth,[66],0.956
same,normalized growth,[67],0.975
same,normalized growth,[68],0.978
same,normalized growth,[69],0.963
same,normalized growth,[70],0.991
same,normalized growth,[71],0.967
